From PubChem BioAssay
ADAM17 inh: ADAM17 inhibitors, primary screen, biochemical, QFRET; Disintegrin and metalloproteinase domain-containing protein 17 (Homo sapiens), P78536; recombinant ADAM17, EDANS/DABCYL FRET peptide cleavage; inhibition, % at 6.95 µM; 0.83% of 370,000 active; AID 720648, 2013;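 active = inhibition above the mean of compounds lying between control limits plus 3 SD, set per campaign, cut at about 8.5% in these data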;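 note: 0% = DMSO-only wells as the low control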
ADAM10 inh: human ADAM10 inhibitors, primary screen, biochemical, QFRET, HTS; Disintegrin and metalloproteinase domain-containing protein 10 (Homo sapiens), O14672; recombinant ADAM10, EDANS/DABCYL FRET peptide cleavage, 3 h; inhibition, % at 7 µM; 0.62% of 370,000 active; AID 720582, 2013;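 active = inhibition above a per-campaign cutoff equal to the mean of compounds falling between control-based bounds plus 3 SD, cut at about 20% in these data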;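 note: 0% = DMSO wells while the 100% control is not disclosed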
FAS TE block: FAS thioesterase domain inhibitors, primary screen, biochemical, fluorescence intensity, uHTS; 0.67% of 360,000 active; recombinant FAS-TE, OMFH fluorogenic substrate, fluorescence endpoint; Fatty acid synthase (Homo sapiens), P49327; AID 602261, 2012; inhibition, % at 15 µM;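 active = compounds whose normalised, plate-corrected inhibition of enzyme fluorescence in the single-dose primary screen is 50% or more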;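 note: 0% = DMSO with enzyme and 100% = substrate without enzyme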
proKLK7 act: proKLK7 zymogen activators, primary screen, biochemical, fluorescence intensity | purified proKLK7, EDANS-DABCYL substrate fluorescence; 100% is mature enzyme control, 0% vehicle | activation, % at 7 µM | 0.9% of 370,000 active | AID 652039, 2013;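 active = activation above the mean of all tested compounds plus 3 SD, computed per campaign excluding outliers beyond control limits, cut at about 13% in these data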
GRIN3A LBD mod: binders of NR3A ligand-binding domain, primary screen, biophysical, differential scanning fluorimetry, uHTS; Glutamate receptor ionotropic, NMDA 3A (GRIN3A) ligand-binding domain; NR3A LBD differential scanning fluorimetry, Tm shift; 0% = protein alone, 100% = glycine-bound protein; Tm shift relative to glycine control, % at 25 µM; 2.5% of 340,000 active;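 active = melting temperature shift of at least 10% of the positive control shift, at one fixed dose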
proKLK7 act conf: proKLK7 zymogen activators, confirmation, biochemical, fluorescence intensity, triplicate; shares compounds with proKLK7 act; purified proKLK7, EDANS-DABCYL substrate fluorescence; scaled: vehicle 0, mature enzyme 100; activation, % at 7 µM; 68% of 3,200 active; AID 686949, 2013;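 active = activation, as change over the incubation, above the mean of all tested compounds plus 3 SD, cut at about 13% in these data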
EDANS-DABCYL int: EDANS-DABCYL substrate optical interference, artefact control for kallikrein-7 zymogen activator project, biochemical, fluorescence intensity, high throughput; shares compounds with proKLK7 act; no enzyme, 4 h; solvent 0%, active enzyme control 100%; activation, % at 7 µM; 80% of 3,200 active;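 active = activation above the all-compound mean plus 3 SD, ignoring values outside control-based bounds, cut at about 4.8% in these data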;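 note: value is the 4 h activation minus the activation read at time zero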
K7 EDANS ctr: EDANS fluorescence interference in dose response, no enzyme; shares compounds with proKLK7 act; EDANS-DABCYL peptide fluorescence interference; EC50, µM; 20% of 250 active; AID 720493;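 active = compounds that raise the fluorescence signal in this interference counterscreen, with EC50 at or below 10 µM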;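 note: intact quenched peptide substrate alone read at 355 nm excitation and 520 nm emission; signal is fluorescence gain from T0 to T4 after four hours at room temperature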
The depositor's hits bear a star; i = inactive; · = no result given. The list is not random: actives were taken first. Their share in the collection is about 4.6%.

SMILES | ADAM17 inh | ADAM10 inh | FAS TE block | proKLK7 act | GRIN3A LBD mod | proKLK7 act conf | EDANS-DABCYL int | others
C/C(CCc1ccco1)=N\NC(=O)CNc1cccc2ccccc12 | -109 | -426 | 2 | 33* | -3 | 8 | 6.1*
CN(Cc1ccccc1)C(=O)OCc1cn(Cc2cccc(C(F)(F)F)c2)nn1 | 2 | 11 | · | 0 | · | · | ·
CN[C@H]1C[C@H]2c3[nH]c4cccc(-c5ccccc5)c4c3CCN2C[C@H]1[C@H](C)O | -19 | -71 | · | -3 | · | · | ·
CCOC(=O)CC(=O)CSc1nc(-c2cccnc2)cc(C)c1C#N | -9 | -14 | -10 | 34* | 2 | 116* | 123*
CCOC(=O)c1cc2c(=O)n3ccccc3nc2n(C(C)C)c1=NC(=O)c1ccco1 | i | i | 4 | 44* | 1 | 59* | 51*
C[C@@H]1NS(=O)(=O)c2cccc(Cl)c2O[C@@H]1c1ccccc1 | -3 | -4 | · | 0 | · | · | ·
Cc1ccc2nc(-c3ccc(NC(=O)CSc4nnc(-c5cc(C)[nH]n5)n4N)cc3)sc2c1 | -75 | -297 | · | 33* | · | -3 | -39
c1ccc(C(Cc2nc(-c3cccnc3)no2)c2ccccc2)cc1 | 0 | -1 | 15 | 0 | 1 | · | ·
COc1cccc(CNC(=O)C2C3C=CC4(CN(Cc5ccccc5)C(=O)C24)O3)c1OC (stereo unspecified) | 3 | -13 | · | 1 | · | · | ·
CN(C(=O)C1CCOC1)c1nnc(-c2cnccn2)s1 (stereo unspecified) | -8 | -9 | -7 | 29* | 2 | 26* | 26*
N#Cc1c(C(F)(F)F)cc(C2CC2)[nH]c1=O | i | i | 4 | 18* | 0 | 16* | 23*
COc1cccc(CNC(=O)[C@H]2CCCN2C(=O)[C@H]2CCCN2C(=O)c2cccc3ccccc23)c1 | 0 | -1 | · | 0 | · | · | ·
COc1ccc(OC)c(S(=O)(=O)N2CCCC(C(=O)Nc3c(C)n(C)n(-c4ccccc4)c3=O)C2)c1 (stereo unspecified) | -1 | -1 | · | -1 | · | · | ·
CC(=O)c1ccc(-c2ccc(C(=O)NCC(c3ccco3)N(C)C)o2)cc1 (stereo unspecified) | -318 | i | -5 | 19* | 2 | 6 | 12*
COc1ccc(-c2cc3ccc(O)cc3oc2=O)cc1OC | i | i | -13 | 42* | -19 | 71* | 71*
CCc1cc(=O)oc2c(CNCc3ccccc3F)c(O)c(Cl)cc12 | i | i | 1 | 36* | 0 | 61* | 66*
COc1ccc(CNC(=S)NNC(=O)c2cc3ccccc3o2)cc1 | -15 | -38 | 0 | 17* | -15 | 21* | 21*
Cc1ccc(C2C3CSCC=C3C(C#N)=C(N)C2(C#N)C#N)cc1 (stereo unspecified) | -36 | -93 | 16 | 6 | -1 | · | ·
COc1cccc(CNC(=S)Nc2ccc3c(c2)c(=O)n(C)n3Cc2csc(C)n2)c1 | i | i | -6 | 15* | · | -2 | 2
Nc1ccc(-c2nc3ncccc3o2)cc1 | i | i | -4 | 39* | -1 | 58* | 71*
COc1ccccc1NC(=S)NCCC(c1ccccc1)c1ccccc1 | 4 | 7 | 25 | 0 | 1 | · | ·
CCN1C(=O)[C@@H]2[C@@H](c3ccc(-c4ccc(OC)cc4)cc3)N3CCCC[C@@]3(C(=O)OC)[C@@H]2C1=O | 2 | 1 | 18 | 0 | -1 | · | ·
O=C1Cn2c(nc3ccccc32)-c2ccccc2N1 | 1 | -10 | -6 | -15 | -1 | · | ·
Cc1ccc(-c2cc(C(=O)O)c3ccccc3n2)s1 | i | i | -5 | 54* | 4 | 63* | 71*
Cc1ccccc1NC(=O)CSc1nc(N)c(C#N)cc1C#N | -16 | -37 | -2 | 0 | -2 | · | ·
SMILES | ADAM17 inh | ADAM10 inh | FAS TE block | proKLK7 act | GRIN3A LBD mod | proKLK7 act conf | EDANS-DABCYL int | others
CCC(Oc1ccc2c(c1)C(=O)CC(C)(C)O2)C(=O)NCCN1CCCCCC1 (stereo unspecified) | i | i | -6 | 129* | -1 | 49* | 44*
CCC[C@H]1[C@@H](NC(=O)c2cccc(C(F)(F)F)c2)CC[C@@]23CCCN2C(=O)CCC[C@@H]13 | -6 | -7 | · | · | · | · | ·
CCOC(=O)c1c(-c2ccccc2)csc1NC(=O)/C(C#N)=C/c1ccc(OC)c(OC)c1 | 0 | -5 | -1 | 0 | -1 | · | ·
COC(=O)c1cc2c(ccc3ccccc32)oc1=O | i | i | -1 | 65* | -1 | 67* | 74*
COc1cc2c(cc1OC)-c1cc(OCc3cccnc3)nc(=O)n1CC2 | i | i | -22 | 61* | -1 | 63* | 65*
CN1[C@@H](Cc2ccccc2)COc2cccc(F)c2S1(=O)=O | -1 | 2 | · | 0 | · | · | ·
Cc1ccc(-c2nc(=O)[nH]c3ccccc23)cc1 | -88 | -238 | -11 | 14* | -1 | 16* | 19*
COc1ccc(/C=C/C(=O)Nc2ccc3c(c2)CCC3)cc1OC | 3 | 8 | 10 | 0 | -4 | · | ·
CC(=O)Oc1ccc(-c2cc3ccc(OC(C)=O)cc3oc2=O)cc1 | i | i | -3 | 225* | 0 | 451* | 412*
O=C(CSc1nnc(-c2ccccn2)n1-c1ccccc1)Nc1ccc(OCc2ccccc2)cc1 | 0 | -6 | · | 0 | · | · | ·
Cc1ccc2nc(-c3ccc(NC(=O)CSc4nnc(-c5cccc(Cl)c5)n4Cc4ccco4)cc3)sc2c1 | -49 | -167 | · | 70* | · | -21 | -30
O=C(Nc1cccc(C(F)(F)F)c1)O[C@@H]1CC[C@@]23CCCN2C(=O)CCC[C@H]3C1 | 3 | 8 | · | · | · | · | ·
C[C@H](O)[C@@H]1C(=O)N2CCc3c([nH]c4c(-c5ccccc5)cccc34)[C@@H]2C[C@@H]1N(C)C(=O)c1ccco1 | -32 | -121 | · | 0 | · | · | ·
